Rows were chosen to be rich in hits. Some 11% of all compounds tested hit in one or more screens of this group.
BAZ2B block: BAZ2B (human) inhibition; AlphaScreen BAZ2B-H3K14Ac peptide displacement; Potency, µM (doses to about 114 µM), most hits filed as inhibitors; 360,000 tested, 4.4% active; AID 504333; further: nearly all actives have a fitted effect of over 60% in size
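Compounds, titrated to a top concentration of 110 uM, were incubated 30 min at room temperature with preformed BAZ2B/acetyl-K14 H3 peptide complex (50 nM each). Proximity signal was measured by AlphaScreen after 20 min with beads.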
G9a inh: blocks human histone lysine methyltransferase G9a; Potency, µM (titrated, usually from 102 µM), usual class: inhibitors; Q96KQ7; AID 504332; G9a H3K9 monomethylation, AlphaScreen, 2 h; 350,000 tested, 8.8% active; further: nearly all actives have a fitted effect of over 75% in size
Target sequence (Q96KQ7 913-1193 limits assumed): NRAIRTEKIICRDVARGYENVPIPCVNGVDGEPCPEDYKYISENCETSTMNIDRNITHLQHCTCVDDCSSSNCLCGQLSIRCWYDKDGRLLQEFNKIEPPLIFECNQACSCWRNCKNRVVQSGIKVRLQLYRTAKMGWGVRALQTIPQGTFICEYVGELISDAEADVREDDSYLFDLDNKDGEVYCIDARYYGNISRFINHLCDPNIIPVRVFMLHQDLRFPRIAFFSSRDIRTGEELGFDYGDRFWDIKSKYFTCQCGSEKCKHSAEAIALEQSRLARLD
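Signal arises when biotinylated H3K9 peptide, once monomethylated, bridges streptavidin donor and antibody-captured acceptor beads. Enzyme at 20 nM was preincubated 15 min with test compounds; peptide 500 nM and SAM 20 uM then reacted for 2 h.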
HP1b chromo inh: HP1-beta chromodomain-methylated histone interaction inhibition | P83916 | AlphaScreen HP1-beta / biotin-H3K9me3 peptide binding | Potency, µM (doses to about 114 µM), hits mostly inhibitors | 390,000 tested, 0.56% active; further: nearly all actives have a fitted effect of over 70% in size
Target sequence (P83916 whole entry, looked up): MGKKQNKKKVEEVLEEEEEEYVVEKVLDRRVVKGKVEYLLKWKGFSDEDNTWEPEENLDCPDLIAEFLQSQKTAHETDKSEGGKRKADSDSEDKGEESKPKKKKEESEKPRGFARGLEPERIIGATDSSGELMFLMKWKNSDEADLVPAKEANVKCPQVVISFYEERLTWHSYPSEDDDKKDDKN
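AlphaScreen: HP1-beta (50 nM) preformed 30 min with biotin-H3(1-18)K9me3 peptide (50 nM) in PBS pH 7.4, 0.01% Tween-20. Compound added for 30 min at RT, then streptavidin donor/nickel chelate acceptor beads (10 ug/mL) for 30 min.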
JMJD2A Tudor inh: inhibitors of human JMJD2A Tudor domain; AlphaScreen JMJD2A-Tudor / H3K4me3 peptide binding; Potency, µM (titrated, usually from 114 µM), actives largely listed as inhibitors; 390,000 tested, 4.4% active; further: nearly all actives have a fitted effect of over 50% in size
L3MBTL1 inh: blocks human L3MBTL1; AlphaScreen L3MBTL1–H3K9me1 peptide binding; Potency, µM (top dose mostly 57.1 µM), actives largely listed as inhibitors; AID 485360; Q9Y468; 230,000 tested, 0.66% active; further: nearly all actives have a fitted effect of over 60% in size
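Read-out is AlphaScreen signal from streptavidin donor and nickel chelate acceptor beads (10 ug/mL final each) bridging L3MBTL1 (50 nM) and biotinylated K9-monomethylated H3(1-15) peptide (75 nM), after 30 min compound exposure at room temperature.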
Large screens that a line does not name were inactive; ! = not confirmed by another sample. The call rests on the fitted dose curve; in most records, active means well fitted inhibition curve with a large enough effect; inconclusive means small, poorly fitted or top-dose-only effect; inactive means no such curve, though single readings can be large or run the other way.

O=[N+]([O-])c1ccc(N2CCCCC2)cc1N1CCOCC1	none
Fc1ccccc1C(c1nnnn1Cc1ccc2c(c1)OCO2)N1CCN(Cc2ccco2)CC1 (stereo not given)	G9a inh 50µM
c1ccc2c(c1)CCN(c1nc(CN3CCOCC3)nc3sc4c(c13)CCCC4)C2	BAZ2B block 35µM, G9a inh inconclusive, HP1b chromo inh inconclusive
CC(CCc1ccccc1)NC(=O)C(Cc1ccccc1)NC(N)=O (stereo not given)	none (no result: L3MBTL1 inh)
CCN1CCN(c2ccc(S(=O)(=O)N3CCCCC3)cc2NC(=O)c2cccc(OC(F)F)c2)CC1	G9a inh 13µM
COc1ccc(CC(=O)NNC(=O)CSc2nnc(Cc3ccc(OC)cc3)n2-c2ccccc2)cc1	G9a inh 10µM
O=C(NCc1ccco1)/C(=C/c1cccc(C(F)(F)F)c1)c1nc2ccccc2[nH]1	none
CN1C(=O)/C(=C/c2ccc(-c3ccccc3[N+](=O)[O-])o2)SC1=Nc1ccc(Cl)c(C(=O)O)c1	BAZ2B block 45µM, G9a inh 3.2µM, JMJD2A Tudor inh inconclusive
C=CCn1c(C(CCC(C)C)CC(C)(C)O)n[nH]c1=S (stereo not given)	G9a inh inconclusive, JMJD2A Tudor inh 7.08µM
COc1ccc(C(=O)OCc2cc(=O)n3nc(C4CC4)sc3n2)cc1OC	none (no result: L3MBTL1 inh)
CN(CC(=O)Nc1ccccc1Cl)C(=O)Cn1cc(C(F)(F)F)cc(Cl)c1=O	G9a inh 45µM
S=c1[nH]nc(-c2ccc3ccccc3n2)n1-c1cc(Cl)cc(Cl)c1	G9a inh inconclusive
CCCC(C(=O)Nc1ccc2c(C)cc(=O)oc2c1)c1ccccc1 (stereo not given)	BAZ2B block 56.2µM, G9a inh 22.4µM (no result: L3MBTL1 inh)
CCOC(=O)CCN(c1ccccc1)S(=O)(=O)c1cc(-c2cc(C)no2)ccc1C	none (no result: L3MBTL1 inh)
COc1ccc(/C=N/N=C2/NC(=O)C(CC(=O)O)S2)cc1OS(=O)(=O)c1ccccc1 (stereo not given)	G9a inh inconclusive
CCN1CCN(C(=S)c2ccc([N+](=O)[O-])cc2)CC1	G9a inh 10µM, JMJD2A Tudor inh inconclusive
Cc1nnsc1C(=O)Oc1ccc(C(C)C)cc1	none (no result: L3MBTL1 inh)
CC(=O)c1cccc(N(CC(=O)NC2CCCCC2)C(=O)CCC(=O)Nc2nc(C)cs2)c1	none (no result: L3MBTL1 inh)
COCCn1nnnc1C(c1ccc(OC)cc1)N1CCN(C(=O)c2ccco2)CC1 (stereo not given)	G9a inh inconclusive (no result: L3MBTL1 inh)
CCOCCCNC(=O)C1CCN(Cc2ccc(OCc3ccccc3)c(OC)c2)CC1	G9a inh 50µM, JMJD2A Tudor inh inconclusive
Cc1ccc(C)n1-c1ccc(C#N)cn1	L3MBTL1 inh inconclusive
Cc1nn(C(=O)c2ccc(Br)cc2)c(C)c1S(=O)(=O)N1CCOCC1	G9a inh inconclusive, JMJD2A Tudor inh inconclusive (no result: L3MBTL1 inh)
CN(C)c1ccc(/C=C/c2ccc3c4ccccc4ccc3[n+]2-c2ccccc2)cc1	BAZ2B block 7.9µM, G9a inh 16µM, HP1b chromo inh 11µM, JMJD2A Tudor inh 8.9µM, L3MBTL1 inh inconclusive
CCCSC1=C(C#N)C(c2cccs2)CC(=O)N1 (stereo not given)	G9a inh inconclusive
CCc1noc(C)c1C(=O)N1CCC(CCC(=O)Nc2cccc(C)c2)CC1	none (no result: L3MBTL1 inh)
CCOC(=O)C1(CCOc2ccccc2)CCN(Cc2cc(OC)c(O)c(OC)c2)CC1	G9a inh 79µM, JMJD2A Tudor inh inconclusive
Cc1ccc2c(c1)NCCO2	G9a inh inconclusive, JMJD2A Tudor inh 50µM (no result: BAZ2B block)
COCCn1nnnc1C(c1ccc(OC)cc1)N1CCC(C)CC1 (stereo not given)	BAZ2B block inconclusive (no result: L3MBTL1 inh)
CC[n+]1c(-c2ccccc2)csc1Nc1c(C)n(C)n(-c2ccccc2)c1=O	BAZ2B block inconclusive, G9a inh inconclusive
NN(CCO)C(=S)Nc1ccc(Cl)cc1	BAZ2B block inconclusive, G9a inh 11µM
COc1ccc(-c2nc3ccc(C)cn3c2NCc2ccccc2)cc1SC1CCCCC1	BAZ2B block 50.1µM, JMJD2A Tudor inh 79.4µM
FC(F)(F)Oc1ccc(NC(=S)NCCCN2CCOCC2)cc1	G9a inh 50.1µM
CSc1nnc(-c2ccccc2)n1C	none
COC(=O)c1ccc([C@@H]2Nc3c(OC)ccc(C)c3[C@@H]3C=CC[C@@H]32)cc1	BAZ2B block inconclusive, G9a inh 3.2µM, JMJD2A Tudor inh inconclusive (no result: L3MBTL1 inh)
CCOC(=O)C1CCN(CC(=O)c2ccc(O)c(C)c2O)CC1	G9a inh inconclusive (no result: L3MBTL1 inh)
O=C(CSc1nnc(Nc2ccccc2)s1)NCC1CCCO1 (stereo not given)	none
Cc1cccc2sc(N(CCN3CCOCC3)C(=O)CCS(=O)(=O)c3ccccc3)nc12	G9a inh 50µM
CN(Cc1ccccc1)c1nc2c(S(=O)(=O)c3cccc(Cl)c3)nnn2c2ccsc12	none (no result: L3MBTL1 inh)
Cc1c(C)n(Cc2ccccc2)c2ccc(C(=O)NC(C)c3ccccc3)cc12 (stereo not given)	none (no result: L3MBTL1 inh)
COc1cc(C(c2sc3nc(C)nn3c2O)N2CCc3ccccc3C2)cc(OC)c1OC (stereo not given)	G9a inh 22µM
CC1CCN(S(=O)(=O)c2cccc3cccnc23)CC1	none (no result: L3MBTL1 inh)
CCc1ccc(S(=O)(=O)c2cn(C)c3ccc(C)cc3c2=O)cc1	none (no result: L3MBTL1 inh)
O=C(NC1CC1)C(=O)c1c[nH]c2ccccc12	BAZ2B block inconclusive (no result: G9a inh, L3MBTL1 inh)
Cn1cnc2cc(NCc3ccccc3O)ccc21	none
COCCN1Cc2cc3cc(C)ccc3nc2SC1=Nc1ccc(OC)cc1	G9a inh 44.7µM
CS(=O)(=O)Nc1ccc(C2=NN(S(=O)(=O)c3ccc(F)cc3)C(c3ccco3)C2)cc1 (stereo not given)	G9a inh 50.1µM (no result: L3MBTL1 inh)
COc1cccc(CNC(=O)c2cnc(N3CCCC3)nc2C)c1	none (no result: L3MBTL1 inh)
Cc1ccc(NC(=O)[C@@H](c2ccccc2)N2Cc3ccccc3C2=O)cc1F	none (no result: L3MBTL1 inh)
O=C(CSc1ccc(-c2ccccc2)nn1)c1ccccc1	G9a inh inconclusive
COc1ccccc1NC(=O)CSc1oc(-c2cccs2)nc1S(=O)(=O)c1ccccc1	G9a inh inconclusive (no result: L3MBTL1 inh)
FC(F)(F)c1cnc(Sc2ncn[nH]2)c(Cl)c1	none
CC(C)Nc1nc(NC(N)=S)nc(NC(C)C)n1	G9a inh 2.5µM
COc1cc(/C=C(\C#N)c2nc(-c3cc4ccccc4oc3=O)cs2)ccc1O	G9a inh inconclusive
